According to PubChem BioAssay (NCI):
About 83,000 compounds went through this panel and 20% of them were active in at least one assay; those are over-represented in the sample as a whole.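 Compound tested at a single concentration for 48 hours in 96-well plates; a percent growth value below 10 was scored as active.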 Unmarked numbers belong to inactive results. Active and inactive are the calls of the source.

Experiments:
Test in all cases: NCI-60 one-dose screen, 48 h (100 = growth as untreated, 0 = no growth, -100 = all killed)
DU-145 prostate = settings: 10 µM unless noted
K-562 leukemia = settings: 10 µM unless noted
MALME-3M melanoma = settings: 10 µM unless noted
RXF 393 renal = settings: 10 µM unless noted
SF-295 CNS = settings: 10 µM unless noted
UACC-257 melanoma = settings: 10 µM unless noted
HCT-15 colon = settings: 10 µM
HT29 colon = settings: 10 µM unless noted
SNB-75 CNS = settings: 10 µM unless noted
SNB-19 CNS = settings: 10 µM unless noted
PC-3 prostate = settings: 10 µM unless noted
SK-MEL-5 melanoma = settings: 10 µM unless noted
LOX IMVI melanoma = settings: 10 µM unless noted
CAKI-1 renal = settings: 10 µM unless noted
A498 renal = settings: 10 µM unless noted
HL-60(TB) leukemia = settings: 10 µM unless noted
MOLT-4 leukemia = settings: 10 µM
T-47D breast = settings: 10 µM unless noted
BT-549 breast = settings: 10 µM
HCC-2998 colon = settings: 10 µM unless noted

Row | Compound | growth (DU-145 prostate) | growth (K-562 leukemia) | growth (MALME-3M melanoma) | growth (RXF 393 renal) | growth (SF-295 CNS) | growth (UACC-257 melanoma) | growth (HCT-15 colon) | growth (HT29 colon) | growth (SNB-75 CNS) | growth (SNB-19 CNS) | growth (PC-3 prostate) | growth (SK-MEL-5 melanoma) | growth (LOX IMVI melanoma) | growth (CAKI-1 renal) | growth (A498 renal) | growth (HL-60(TB) leukemia) | growth (MOLT-4 leukemia) | growth (T-47D breast) | growth (BT-549 breast) | growth (HCC-2998 colon)
1 | C[C@]12CC[C@H](OC3OC(O)C(O)C(O)C3O)C=C1CCC1C2CC[C@]2(C)[C@@H](c3ccc(=O)oc3)CC[C@]12O (stereo not given in full) | -100% (active) | -35.3% (active) | -47.6% (active) | -24.3% (active) | -77.7% (active) | 112% | -81.8% (active) | -84.5% (active) | -53.2% (active) | -98.8% (active) | -12.2% (active) | -96.3% (active) | -84.4% (active) | -62.6% (active) | -23.3% (active) | -57.3% (active) | -39.3% (active) | -71.4% (active) | -92.3% (active) | -90.4% (active)
2 | c1ccc2nc(OCCN3CC3)ccc2c1 | 98.6% | 26.8% | 113% | 59.1% | 75.8% | 59% | 86.5% | 43.8% | 77% | 87% | – | 98.6% | 86.3% | 90.8% | 102% | 72.7% | 34% | 80.3% | – | 86.7%
3 | COc1ccc(OC)c(/C=C(/C)[N+](=O)[O-])c1 | 6.46% (active) | 4.29% (active) | – | -18.5% (active) | 110% | 0.553% (active) | -33.1% (active) | -29% (active) | 77.2% | 97.6% | 52.6% | 64.6% | -88.6% (active) | 6.25% (active) | 110% | 62.3% | 0.523% (active) | 19.9% | – | 106%
4 | CCN(CC)c1ccc(C=C2C(=O)NC(=S)NC2=O)cc1 | 98.8% | 78% | 123% | -22.3% (active) | 99.3% | 91.3% | 77.5% | 92.2% | 75.8% | 88.9% | – | 93.4% | 80% | 91.8% | 97.5% | 42.7% | 81% | 78% | 98.5% | 96.8%
5 | CNC(=O)Oc1cccc(N(C)C)c1 | 110% | 102% | 101% | 103% | 99.8% | 93.5% | 103% | 106% | 97.5% | 102% | 97.2% | 99.2% | 96.9% | 91.6% | 104% | 103% | 107% | 104% | 94.1% | 111%
6 | [Br][Pb]([c]1ccccc1)([c]1ccccc1)[c]1ccccc1 | -97.5% (active) | -46.7% (active) | – | -83.2% (active) | – | -99% (active) | -77.8% (active) | -73.4% (active) | -100% (active) | -93% (active) | -80.6% (active) | -100% (active) | -100% (active) | -100% (active) | -100% (active) | -39.9% (active) | -24.4% (active) | -72% (active) | – | -94.6% (active)
7 | Cc1ccc(C[As+](c2ccccc2)(c2ccccc2)c2ccccc2)cc1 | 23.8% | 9.47% (active) | 25% | 8.64% (active) | -15.6% (active) | -17.5% (active) | 75.9% | -3.93% (active) | 15.1% | 17.2% | 7.95% (active) | -65.3% (active) | -26.6% (active) | 60.1% | -11% (active) | -26.8% (active) | 14% | -3.86% (active) | -4.76% (active) | 16.2%
8 | C=C=[CH][Sn]([c]1ccccc1)([c]1ccccc1)[c]1ccccc1 | -91.1% (active) | – | -36.6% (active) | -83.5% (active) | -42.7% (active) | -37.2% (active) | -48.6% (active) | -72.1% (active) | 14.2% | -50% (active) | -50.5% (active) | -81.5% (active) | -77.2% (active) | -40.4% (active) | – | – | – | -36.7% (active) | -34.9% (active) | -67.2% (active)
9 | O=C1NC(=O)C(CN2C(=O)C3(c4ccccc42)[C@H](Cl)C(=O)N3c2ccccc2)C(=O)N1 (stereo not given in full) | 102% | 65.5% | 95.4% | 65.5% | 91.5% | – | 94.7% | 98.3% | – | 88.6% | 83.6% | 78.6% | 50.2% | 85.7% | 105% | 85.4% | 62.5% | 38.1% | 72.3% | 83.9%
10 | CN1C(=O)NC(=O)C(N=Nc2ccc(Cl)cc2)C1=O (stereo not given) | 106% | 54.7% | 134% | 107% | – | 105% | 88% | 99.1% | 126% | 106% | 94.6% | 96% | 102% | – | 60.9% | 90.7% | 96% | 101% | 80.3% | 90.6%
11 | C=CCc1ccc(OC(=O)Cc2ccccc2)c(OC)c1 | 111% | – | 86.8% | 110% | 95.7% | 120% | 103% | 115% | 76.3% | 110% | 100% | 102% | 93.6% | 95.2% | 97.4% | – | – | 106% | 106% | 95.8%
12 | O=C(C(=O)N1CCCC1)c1cn(CCCCCn2cc(C(=O)C(=O)N3CCCC3)c3ccccc32)c2ccccc12 | 100% | 68.8% | 109% | 108% | 93.9% | 102% | 97.5% | – | 74.9% | 93.5% | 65.9% | 75.9% | – | 73.9% | 94.1% | 109% | – | 91.3% | 90% | 103%
13 | Nc1cccc(CC(=O)Nc2ccc(S(=O)(=O)F)cc2)c1 | 110% | 144% | 90% | 87.3% | 101% | 103% | 101% | 91.9% | 71.8% | 105% | 82.2% | 104% | 98% | – | – | – | 117% | 92.5% | 97% | 43.9%
14 | CO[C@@H]1[C@H](OC(=O)NC(=O)CCl)CC[C@]2(CO2)[C@H]1[C@@]1(C)O[C@@H]1CC=C(C)C | 59.8% | 47.2% | 57.7% | 68.2% | 75.1% | 44.3% | 30% | 58.1% | 41.7% | 48.6% | 20.2% | 55.4% | 22.8% | 67.2% | 103% | 49.1% | 63% | 64.6% | 61.2% | 80.9%
15 | Cc1ccc(N)cc1[As]=[As]c1cc(N)ccc1C (stereo not given) | -40.6% (active) | -5.72% (active) | -90.7% (active) | – | 73.2% | -97.3% (active) | -68.5% (active) | -84.6% (active) | -99.6% (active) | -47.5% (active) | -89.9% (active) | -87.2% (active) | -56.9% (active) | -91.2% (active) | -26.3% (active) | -43.9% (active) | -29.9% (active) | -41.9% (active) | -93.6% (active) | -73.8% (active)
16 | COc1ccc(C2SCC(=O)Nc3c2c(C)nn3-c2nc3ccc(C)cc3s2)cc1O (stereo not given) | 73.5% | 9.45% (active) | 43.5% | 50.2% | 32.4% | 70.1% | 23.9% | 10.5% | 32.6% | 53.8% | 19.9% | 16.6% | 36.9% | 31.1% | 40.9% | 3.8% (active) | 18.2% | – | – | 54.2%
17 | CC[C@H](C)[C@H](NC(=O)Nc1ccccc1)C(=O)N(C)[C@H](C[C@@H](OC(C)=O)c1nc(C(=O)N[C@@H](Cc2ccccc2)C[C@H](C)C(=O)OC)cs1)C(C)C | -3.41% (active) | 15.7% | 41.4% | 0.067% (active) | 4.42% (active) | 60.6% | 9.43% (active) | -23.1% (active) | – | 45% | 21.6% | -70.3% (active) | 23.9% | – | -15.6% (active) | -17.2% (active) | 15.7% | 61.6% | 2.56% (active) | 18.7%
